Experiment [1] can be described thus: NCI Yeast Anticancer Drug Screen. Data for the rad50 strain (AID 155).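 Also: 0% = growth of vehicle-only cultures of the same strain.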 The settings on record: S. cerevisiae rad50 strain growth inhibition; at 50.0 µM; active compounds read high. In a few lines: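 Growth of the mutant yeast was measured after compound exposure and referenced to vehicle-treated cultures.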
A short description of experiment [2]: NCI Yeast Anticancer Drug Screen. Data for the mec2-1 strain (AID 157). The settings on record: S. cerevisiae mec2-1 strain, at 50.0 µM, active compounds read high. In a few lines: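 Test agents were screened against the mec2-1 yeast strain, with defined DNA repair or cell cycle alteration. Growth was scored as inhibition against vehicle-only controls.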
A short description of experiment [3]: NCI Yeast Anticancer Drug Screen. Data for the sgs1 mgt1 strain (AID 161).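 Also: 0% = growth of cultures given vehicle only.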 The settings on record: S. cerevisiae sgs1 mgt1 strain, at 50.0 µM, active compounds read high. In a few lines: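 Mutant yeast exposed to compound; growth scored against vehicle-only wells.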
Experiment [4] can be described thus: NCI Yeast Anticancer Drug Screen. Data for the cln2 rad14 strain (AID 165).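 Also: 0% = growth equal to vehicle treated cultures.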 The conditions noted are these: S. cerevisiae cln2 rad14 strain, at 50.0 µM, active compounds read high. In a few lines:
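Growth of compound-exposed yeast (cln2 rad14 genotype) measured and expressed as inhibition relative to vehicle.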

Experiment [5] is described as follows: NCI Yeast Anticancer Drug Screen. Data for the bub3 strain (AID 167). The conditions noted are these: S. cerevisiae bub3 mutant strain, at 50.0 µM, active compounds read high. In a few lines: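 Whole-cell yeast assay. The mutant strain was incubated with compounds, and growth inhibition was determined by comparison with vehicle-treated cells.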
Experiment [6] is described as follows: NCI Yeast Anticancer Drug Screen. Data for the mlh1 rad18 strain (AID 175). The settings on record: S. cerevisiae mlh1 rad18 strain growth inhibition; at 50.0 µM; active compounds read high. An outline of the steps: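 In this whole-cell yeast screen, a strain with altered DNA damage repair is challenged with compound, and its growth is measured against matched vehicle-treated controls.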

Drawing on PubChem BioAssay (NCI), this text covers growth inhibition for 21 molecules.

About 79,000 compounds went through this panel and 15% of them were active in at least one assay; those are over-represented in the sample as a whole. Values without a mark were called inactive. Active and inactive are the calls of the source. Rule as the data show it: active = growth inhibition above about 70%; inactive = the rest.

For `O=Cc1cc2c(cc1Cl)OCO2`, the growth inhibition in experiment [1] was -3.3%; in experiment [2], -8.05%; in experiment [3], -13.8%; in experiment [4] it was 14.8%; in experiment [5], -8.4%; in experiment [6], -2%.
Regarding `Cc1ccoc1`, the growth inhibition in experiment [1] is 12.5%; in experiment [2] it was -18.1%; in experiment [3] it was 6.45%; in experiment [4], 11.8%; in experiment [5] it was 26.8%; in experiment [6] it was 15.8%.
Regarding `COC(=O)n1c(CBr)c(Br)c2ccccc21`, the growth inhibition is 26.3% in experiment [1]; -2.15% in experiment [2]; -3.65% in experiment [3]; -3.8% in experiment [4]; 4.9% in experiment [5]; 1.5% in experiment [6].
As to `CCCC(CCC)C(=O)[O-].CCCC(CCC)C(=O)[O-].CCCC(CCC)C(=O)[O-].CCCC(CCC)C(=O)[O-].[Cu+2].[Cu+2]`, the growth inhibition in experiment [1] is 1.4%; in experiment [2], 13.4%; in experiment [3], -2.8%; in experiment [4], 19.9%; in experiment [5], 20%; in experiment [6] it was 14.2%.
As for `CCc1c(CN)c(CC)c(CNC2=NCCN2)c(CC)c1CNC1=NCCN1`, the growth inhibition in experiment [1] was 13.6%; in experiment [2], 3.45%; in experiment [3], 12.2%; in experiment [4], 10.9%; in experiment [5], 12.8%; in experiment [6], 15.2%.
Consider `C(=C/c1ccccc1)/C=N/N1CCN(/N=C/C=C/c2ccccc2)CC1`, for which the growth inhibition in experiment [1] is -1.4%; in experiment [2], 20.6%; in experiment [3], 14.8%; in experiment [4] it was -7.1%; in experiment [5] it was 18.5%; in experiment [6], -7.05%.
For `CC1(C(=O)O)CCCN1` (stereo unspecified), the growth inhibition in experiment [1] is 9.35%; in experiment [2], -7.6%; in experiment [3] it was -20.6%; in experiment [4], 15.4%; in experiment [5] it was -0.95%; in experiment [6], -9%.
`Nc1ccc(Cn2ccc(=O)[nH]c2=O)cc1`: the growth inhibition is -14.4% in experiment [1]; 3.2% in experiment [2]; 0.25% in experiment [3]; -26.9% in experiment [4]; -11.2% in experiment [5]; -0.8% in experiment [6].
Take `OCCCN1CCCCC1`: the growth inhibition was -2.7% in experiment [1]; -13.6% in experiment [2]; 1.05% in experiment [3]; 15.8% in experiment [4]; -1% in experiment [5]; 3.95% in experiment [6].
As for `CNc1nc(NC)nc(-c2ccccc2)n1`, the growth inhibition in experiment [1] was -25.2%; in experiment [2], -16.1%; in experiment [3], -26.9%; in experiment [4], -55%; in experiment [5], -22.6%; in experiment [6], -22.9%.
In the case of `O=C1C=C(Nc2ccccc2C(=O)c2ccccc2)c2ccccc2C1=O`, the growth inhibition is 18.9% in experiment [1]; -30.4% in experiment [2]; 6.65% in experiment [3]; 4.9% in experiment [4]; 14.8% in experiment [5]; 2.4% in experiment [6].
Consider `c1ccc2c(c1)nc(NC1CCCC1)c1[nH]c(C3CCCC3)nc12`, for which the growth inhibition in experiment [1] was -26.1%; in experiment [2], -36.6%; in experiment [3], -56.9%; in experiment [4], -10.3%; in experiment [5], -29.2%; in experiment [6] it was -50%.
Regarding `CC(C)(C)C1=CC(=N/S(=O)(=O)c2ccccc2)/C(N=[N+]=[N-])=C(Cl)C/1=N\S(=O)(=O)c1ccccc1`, the growth inhibition in experiment [1] is 54.8%; in experiment [2], 27.4%; in experiment [3] it was 48.2%; in experiment [4], 14%; in experiment [5] it was 23.6%; in experiment [6], 39%.
In the case of `O=c1[nH][nH]c(=O)c2c1nc(SCCc1ccccc1)n2Cc1ccccc1`, the growth inhibition in experiment [1] is 26.4%; in experiment [2], 4.55%; in experiment [3], 11.7%; in experiment [4], 19.4%; in experiment [5], 1.8%; in experiment [6] it was 14.8%.
In the case of `CC12CCC3C(CCC4CCCCC43C)C1CC/C2=N\O` (stereo unspecified), the growth inhibition in experiment [1] is 90.2% (active); in experiment [2] it was 45.6%; in experiment [3] it was 79.8% (active); in experiment [4], 39.8%; in experiment [5], 85.5% (active); in experiment [6], 96.5% (active).
Regarding `COc1cc(NS(=O)(=O)c2ccc(C)cc2)c2nccnc2c1`, the growth inhibition in experiment [1] is 14.1%; in experiment [2] it was 15.7%; in experiment [3], 18.6%; in experiment [4], -3.35%; in experiment [5], 11.9%; in experiment [6], 29.6%.
On to `O=C(Nc1ccc(C(F)(F)F)cc1[N+](=O)[O-])C(=O)Nn1c(=S)[nH]c2ccccc2c1=O`, for which the growth inhibition in experiment [1] is 20.3%; in experiment [2], 11.7%; in experiment [3], -4.65%; in experiment [4], 18.5%; in experiment [5] it was 7.9%; in experiment [6], 23.1%.
For `CCOC(=O)N1C2c3ccccc3C3C(C21)N3C(=O)OCC` (stereo unspecified), the growth inhibition in experiment [1] is -0.3%; in experiment [2] it was -12.3%; in experiment [3], 0.3%; in experiment [4], 1.95%; in experiment [5], 3.9%; in experiment [6], -11.4%.
`NC(=O)c1ncnc2nc[nH]c12`: the growth inhibition in experiment [1] is -14.2%; in experiment [2], -42.5%; in experiment [3], -9%; in experiment [4], -29.1%; in experiment [5], -20.4%; in experiment [6], -10.6%.
Turning to `N=c1nccnn1O`, the growth inhibition in experiment [1] was 6.45%; in experiment [2], 13.2%; in experiment [3], -8.2%; in experiment [4], 10.4%; in experiment [5], -6.5%; in experiment [6], 3.95%.
Turning to `O=C(Cn1ccc(=O)[nH]c1=O)Nc1ccc(C(=O)O)c(O)c1`, the growth inhibition in experiment [1] is 0.45%; in experiment [2], -43.1%; in experiment [3], -24.9%; in experiment [4], -45.8%; in experiment [5], -31.4%; in experiment [6] it was 0.55%.
